From PubChem BioAssay (Tox21)
Unmarked numbers belong to inactive results. Results filed as inconclusive are left out. Entries that show only a call come without a potency. Active and inactive are the calls of the source. Unless noted, calls come from the whole dose curve; as a rule, active = well fitted curve in the direction sought with a large enough effect in the repeat runs; inconclusive = weak or mixed curves; inactive = no such curve, though single readings can be large; an effect the other way counts as inactive or inconclusive.

Legend:
[1] = qHTS assay to identify small molecule agonists of the hypoxia (HIF-1) signaling pathway (AID 1224846; active = well fitted activation curve with a large enough effect in the signal ratio in the repeat runs, not every such curve was filed as active; the % refers to the signal ratio)
How it was run: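 HRE-bla ME-180 cells (beta-lactamase reporter under hypoxia response element) were plated at 2,000 cells/well in medium with 0.5% dialyzed FBS, rested 5 hrs, then given compounds in DMSO for 17 hrs at 37C, 5% CO2. Reporter induction was read with CCF4-AM FRET substrate.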

[2] = qHTS assay to identify small molecule agonists of H2AX - cell viability counter screen (AID 1224847; calls by dose curve; note: nearly all actives have a fitted effect of over 30% in size; note: potency is the fitted concentration of half-maximal effect)
How it was run: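 We seed wild-type CHO-K1 cells overnight, treat them for 3 hr at 37C with compounds in 15-concentration series, and quantify remaining viability by CellTiter-Glo luminescence.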

[3] = qHTS assay to identify small molecule antagonists of the estrogen related receptor (ERR) signaling pathway from Tox21 library (AID 1224848); note: potency is the fitted concentration of half-maximal effect; nearly all actives have a fitted effect of over 50% in size
How it was run: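 Antagonist-mode screen of the Tox21 10K library in an NTP-provided ERR reporter cell line; 18 h compound exposure at 37 C, luminescence measured with ONE-Glo.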

[4] = qHTS assay to identify small molecule agonists of the estrogen related receptor (ERR) signaling pathway from Tox21 library (AID 1224849; calls by dose curve; note: nearly all actives have a fitted effect of over 15% in size); settings: ERR reporter cell line, ONE-Glo luciferase, 18 h; at 92.4 µM (top of the series) unless noted
How it was run: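 ERR reporter cell line (NTP) seeded, rested 6 h at 37 C/5% CO2, then pinned with Tox21 compounds in DMSO. After 18 h at 37 C, ONE-Glo luciferase luminescence was read following 30 min at room temperature.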

[5] = qHTS RealTime-Glo MT Cell Viability Assay in HepG2 cells - 24 hour (AID 1224867); note: nearly all actives have a fitted effect of over 50% in size
How it was run: (§1)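 Real-time, nonlytic viability: 600 HepG2 cells/well mixed with NanoLuc enzyme plus prosubstrate; 5 h settle, compound (DMSO) added by pintool; luminescence monitored over 40 h at 37 C.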

[6] = A CellTox Green Cytotoxicity Assay to monitor cytotoxicity in HEK293 cells - 0 hour (AID 1224869); note: nearly all actives have a fitted effect of over 50% in size
How it was run: (§2)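 HEK293 cells premixed with CellTox Green dye were seeded at 600 cells/well and left 5 h at 37 C/5% CO2 before pin transfer of 23 nL compound in DMSO. Fluorescence from dye bound to dead-cell DNA was read during 40 h treatment.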

[7] = qHTS RealTime-Glo MT Cell Viability Assay in HepG2 cells - 40 hour (AID 1224870); note: nearly all actives have a fitted effect of over 50% in size; note: potency is the fitted concentration of half-maximal effect
How it was run: (§3)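 Real-time viability: cells seeded at 600 per well together with NanoLuc and cell-permeant prosubstrate, compounds added after 5 h incubation. Luminescence tracked at 0, 8, 16, 24, 32 and 40 h of exposure.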

[8] = A CellTox Green Cytotoxicity Assay to monitor cytotoxicity in HEK293 cells - 40 hour (AID 1224871); note: nearly all actives have a fitted effect of over 45% in size
How it was run: as §2

[9] = qHTS RealTime-Glo MT Cell Viability Assay in HepG2 cells - 8 hour (AID 1224873); note: nearly all actives have a fitted effect of over 55% in size
How it was run: as §3

[10] = qHTS RealTime-Glo MT Cell Viability Assay in HEK293 cells - 40 hour (AID 1224874); settings: RealTime-Glo luminescence; max response: active compounds read low
How it was run: (§4)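 HEK293 cells mixed with RealTime-Glo reagents (NanoLuc plus cell-permeant prosubstrate) at 600 cells/well, preincubated 5 h at 37 C/5% CO2, then given 23 nL compound in DMSO. Nonlytic luminescence from viable cells was read at 0, 8, 16, 24, 32 and 40 h.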

[11] = A CellTox Green Cytotoxicity Assay to monitor cytotoxicity in HEK293 cells - 24 hour (AID 1224875); note: nearly all actives have a fitted effect of over 45% in size
How it was run: as §2

[12] = A CellTox Green Cytotoxicity Assay to monitor cytotoxicity in HepG2 cells - 16 hour (AID 1224876); note: nearly all actives have a fitted effect of over 45% in size
How it was run: (§5)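 HepG2 cells were seeded together with the CellTox Green dye at 600 cells/well, left 5 h at 37 C/5% CO2, then given compounds in DMSO. Fluorescence from dye bound to dead-cell DNA was read repeatedly over 40 h of treatment at 37 C.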

[13] = qHTS RealTime-Glo MT Cell Viability Assay in HEK293 cells - 0 hour (AID 1224880); note: nearly all actives have a fitted effect of over 45% in size; note: potency is the fitted concentration of half-maximal effect
How it was run: as §4

[14] = qHTS RealTime-Glo MT Cell Viability Assay in HepG2 cells - 32 hour (AID 1224877); note: nearly all actives have a fitted effect of over 55% in size
How it was run: as §1

[15] = A CellTox Green Cytotoxicity Assay to monitor cytotoxicity in HepG2 cells - 24 hour (AID 1224878); note: nearly all actives have a fitted effect of over 45% in size; note: potency is the fitted concentration of half-maximal effect
How it was run: as §5

[16] = A CellTox Green Cytotoxicity Assay to monitor cytotoxicity in HepG2 cells - 40 hour (AID 1224879); note: nearly all actives have a fitted effect of over 40% in size; note: potency is the fitted concentration of half-maximal effect
How it was run: as §5

[17] = qHTS assay to identify small molecule agonists of H2AX (AID 1224845; active = well fitted activation curve with a large enough effect in the signal ratio in the repeat runs, not every such curve was filed as active; the % refers to the signal ratio; note: potency is the fitted concentration of half-maximal effect)
How it was run: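 Phospho-H2AX Ser139 measured by HTRF (ex 320 nm; em 665 and 620 nm) after 24 hr antibody incubation. Compounds, 15 concentrations, 0.76% DMSO, were applied to CHO-K1 cells for 3hr at 37C before lysis.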

[18] = qHTS RealTime-Glo MT Cell Viability Assay in HEK293 cells - 16 hour (AID 1224872); note: nearly all actives have a fitted effect of over 50% in size; note: potency is the fitted concentration of half-maximal effect
How it was run: (§6)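 Cells + reagent dispensed (600 cells/well, HEK293) → 5 h at 37 C/5% CO2 → 23 nL compound in DMSO pinned → 40 h at 37 C → luminescence read at 0, 8, 16, 24, 32, 40 h.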

[19] = qHTS RealTime-Glo MT Cell Viability Assay in HEK293 cells - 32 hour (AID 1224868)
How it was run: as §6

With Cc1cc2c(cc1C(F)(F)F)N(C(=O)Nc1ccc(Oc3cccnc3C)nc1)CC2 as the molecule, how does the Potency [1] read?
Its Potency is “inactive”.

And the Potency [2]?
Its Potency is 45.7 µM (active).

And the Potency [3]?
Its Potency is 4.93 µM (active).

And the activity change, positive = activation [4]?
Its activity change, positive = activation is -42.2%.

And the Potency [5]?
The Potency was “inactive”.

What about the Potency [6] of the same molecule?
Its Potency is “inactive”.

And the Potency [7]?
Its Potency is “inactive”.

What about the Potency [8] of the same molecule?
The Potency was “inactive”.

And the Potency [9]?
The Potency was “inactive”.

And the Potency [10]?
Its Potency is 5.58 µM (active).

And the Potency [11]?
The Potency was “inactive”.

What about the Potency [12] of the same molecule?
The Potency was “inactive”.

And the Potency [13]?
Its Potency is “inactive”.

Which Potency [2] does the source give for Cc1[nH]nc2c1N=C(c1ccccc1Cl)c1cc([N+](=O)[O-])ccc1N2 here?
Its Potency is 80 µM (active).

What about the Potency [5] of the same molecule?
Its Potency is “inactive”.

And the Potency [7]?
The Potency was “inactive”.

And the Potency [8]?
The Potency was “inactive”.

What about the Potency [9] of the same molecule?
Its Potency is “inactive”.

And the Potency [11]?
Its Potency is “inactive”.

What about the Potency [14] of the same molecule?
The Potency was “inactive”.

What about the Potency [15] of the same molecule?
Its Potency is “inactive”.

What about the Potency [16] of the same molecule?
Its Potency is “inactive”.

And the Potency [13]?
The Potency was “inactive”.

Which results are given for CCOC(=O)O[C@]1(C(=O)OCCl)CC[C@H]2[C@@H]3CCC4=CC(=O)C=C[C@]4(C)[C@H]3[C@@H](O)C[C@@]21C?
Potency [17]: inactive; Potency [2]: inactive; Potency [6]: inactive; Potency [7]: inactive; Potency [8]: inactive; Potency [18]: inactive; Potency [9]: inactive; Potency [11]: inactive; Potency [12]: inactive; Potency [14]: inactive; Potency [16]: inactive

Which Potency [2] does the source give for O=C(c1ccc(F)cc1)C1CCN(CCn2c(=O)[nH]c3ccccc3c2=O)CC1 here?
The Potency was “inactive”.

And the activity change, positive = activation [4]?
The activity change, positive = activation was -25.2% [at 42.5 µM].

What about the Potency [5] of the same molecule?
The Potency was “inactive”.

And the Potency [19]?
Its Potency is 9.52 µM (active).

And the Potency [6]?
The Potency was “inactive”.

What about the Potency [7] of the same molecule?
Its Potency is “inactive”.

What about the Potency [8] of the same molecule?
Its Potency is “inactive”.

And the Potency [18]?
Its Potency is 8.49 µM (active).

What about the Potency [9] of the same molecule?
Its Potency is “inactive”.

And the Potency [10]?
The Potency was 9.52 µM (active).

And the Potency [11]?
Its Potency is “inactive”.

And the Potency [14]?
The Potency was “inactive”.

What about the Potency [15] of the same molecule?
Its Potency is “inactive”.

What about the Potency [13] of the same molecule?
The Potency was “inactive”.

Which Potency [2] does the source give for O=C(N/N=C/c1ccccc1O)c1ccncc1 here?
Its Potency is “inactive”.

What about the Potency [3] of the same molecule?
The Potency was 11.9 µM (active).

And the activity change, positive = activation [4]?
Its activity change, positive = activation is -42.8% [at 42.5 µM].

And the Potency [5]?
The Potency was “inactive”.

And the Potency [6]?
Its Potency is “inactive”.

What about the Potency [7] of the same molecule?
The Potency was “inactive”.

And the Potency [8]?
The Potency was “inactive”.

And the Potency [18]?
The Potency was “inactive”.

And the Potency [9]?
Its Potency is “inactive”.

And the Potency [11]?
The Potency was “inactive”.

What about the Potency [14] of the same molecule?
Its Potency is “inactive”.

And the Potency [15]?
The Potency was “inactive”.

What about the Potency [16] of the same molecule?
The Potency was “inactive”.

What about the Potency [13] of the same molecule?
The Potency was “inactive”.

Which results are given for Cc1cc(C2CCCCC2)n(O)c(=O)c1?
Potency [17]: 9.82 µM (active); Potency [2]: inactive; Potency [5]: inactive; Potency [19]: 1.69 µM (active); Potency [6]: inactive; Potency [7]: inactive; Potency [9]: inactive; Potency [10]: 1.69 µM (active); Potency [11]: inactive; Potency [12]: inactive; Potency [14]: inactive; Potency [15]: inactive; Potency [13]: inactive

Which results are given for O=C(NOCC1CC1)c1ccc(F)c(F)c1Nc1ccc(I)cc1Cl?
Potency [17]: inactive; Potency [3]: 11.9 µM (active); activity change, positive = activation [4]: -59% [at 42.5 µM]; Potency [6]: inactive; Potency [7]: 0.535 µM (active); Potency [8]: inactive; Potency [9]: inactive; Potency [10]: 23.9 µM (active); Potency [11]: inactive; Potency [15]: 0.0425 µM (active); Potency [16]: 0.107 µM (active); Potency [13]: 16.9 µM (active)
